Assay results from PubChem BioAssay.

Test: P. aeruginosa biofilm formation inhibitors, primary screen, PAO1 strain, BacTiter-Glo luminescence, LB-PBS (AID 1144)
Settings: 12 h, higher = more signal; call rule not given here

z-score, inactive:
C=CCC(OC(C)=O)[C@@H]1[C@@H](N(Cc2cc3ccccc3o2)C(=O)c2ccc(-c3ccccc3)cc2)c2cc(OCCCO)ccc2N1C(=O)Cc1ccc(OC)cc1 (some centres not stated) 0.263
COCC(=C=CC[C@@H](O)c1ccc(OCCO)cc1)CCO -0.934
CC(C)(C)OC(=O)CC[C@]12N=C(c3ccc(OCCCO)cc3)O[C@H]1c1ccccc1N(Cc1ccccc1)C2=O 1.18
O=C1OCCC/C=C\[C@H]2OC34C=CCN(c5ccc6ccccc6c5)C(=O)[C@H]3N(CCCO)C(=O)[C@@H]4C12 (some centres not stated) 2.06
C=C/C=C/[C@@H]1C(=C)CN([C@@H](Cc2ccccc2)C(=O)OC)[C@H]1[C@@H](O)Cc1ccccc1 -0.428
O=C1NC(=O)C2C1C=CC(C(O)c1ccccn1)N2Nc1ccc(Cl)cc1Cl (configuration not stated) -0.595
CC(C)C[C@@H]1NC(=O)CNC(=O)[C@@]23C(=O)N[C@@H](Cc4ccccc4)C2[C@H](C)[C@@]2(C)O[C@H]2C3/C=C/C/C=C\CNC1=O (some centres not stated) -0.826
CCOC(=O)C1=C[C@@H](c2ccccc2)N(S(=O)(=O)c2ccc(C)cc2)[C@H]1c1ccccc1 -0.42
[N-]=[N+]=NCc1ccccc1C[C@]1(C(=O)N2CCOCC2)COC(c2ccc(OCCCO)cc2)=N1 -0.983
COCCOC(=O)N1C(=O)[C@@]2(c3cc(C#Cc4ccc(OC)cc4)ccc31)[C@H](C(=O)NC[C@H](O)c1ccccc1)[C@H]1C(=O)O[C@H](c3ccccc3)[C@H](c3ccccc3)N1[C@@H]2c1ccc(OCCO)cc1 -1.73
COCCOC(=O)N1C(=O)[C@@]2(c3cc(C#CCC(C(=O)OC)C(=O)OC)ccc31)[C@H](c1ccc(OCCO)cc1)N1[C@H](c3ccccc3)[C@H](c3ccccc3)OC(=O)[C@H]1[C@@H]2C(=O)Nc1nc2ccccc2s1 -0.45
COCCOC(=O)N1C(=O)[C@@]2(c3cc(C#CCNC(N)=O)ccc31)[C@H](c1ccc(O)cc1)N1[C@H](c3ccccc3)[C@H](c3ccccc3)OC(=O)[C@H]1[C@@H]2C(=O)N1CCN(c2ncccn2)CC1 -0.648
COc1cc(C(O)C2C=CC3C(=O)N(Cc4ccccc4)C(=O)C3N2n2cnnc2)cc(OC)c1OC (configuration not stated) -1.77
CCCCC=C[C@@H](NC(=O)c1ccccc1)c1ccccc1 -0.287
COc1ccc([Si](C)(C)[C@@H]2[C@@H](CC(=O)N3Cc4ccccc4C[C@H]3CO)O[C@]3(C(=O)N(c4ccccc4)c4ccccc43)[C@H]2C)cc1 -0.751
CCOC(=O)C1=CCC(c2ccccc2)N(S(=O)(=O)c2ccc([N+](=O)[O-])cc2)C1 (configuration not stated) 0.697
[N-]=[N+]=NCc1ccccc1[C@@H]1OC(c2ccc(OCCCO)cc2)=N[C@]1(Cc1ccccc1N=[N+]=[N-])C(=O)N1CCCCC1 -0.166
C=CCN1C(=O)[C@]2(O[C@H](CCO)[C@@H]([Si](C)(C)c3ccc(OC)cc3)[C@@H]2C)c2cc(N3C(=O)COc4ccccc43)ccc21 0.518
COCCCNC(=O)[C@@]1(c2ccc([N+](=O)[O-])cc2)CC(=O)N(CC23CC4CC(CC(C4)C2)C3)[C@@H]1c1ccc(CO)cc1I 0.142
CC(C)OC(=O)CC(=O)CC(O)c1ccc([N+](=O)[O-])cc1 (configuration not stated) 0.402
CCOC(=O)C1=CCC(c2ccco2)N(S(=O)(=O)c2ccc(C)cc2)C1 (configuration not stated) -1.65
[N-]=[N+]=Nc1ccccc1[C@@H]1OC(c2ccc(OCCCO)cc2)=N[C@]1(Cc1ccccc1)C(=O)NCc1ccccc1 -0.065
[N-]=[N+]=NCc1ccccc1C[C@@]1(C(=O)N2CCCCC2)N=C(c2ccc(OCCCO)cc2)O[C@@H]1c1ccccc1CN=[N+]=[N-] 0.87
O=C1C2C=CC(C(O)c3ccc(I)cc3)N(Nc3ccccc3)C2C(=O)N1c1ccccc1 (configuration not stated) -0.379
CC(C)C(=C=CC[C@@H](O)c1cccc(OCCO)c1)C[C@@H](O)c1ccccn1 -0.382
COC(=O)[C@@]1(Cc2ccccc2CN=[N+]=[N-])N=C(c2ccc(OCCCO)cc2)O[C@H]1c1ccccc1 -1.09
CCOC(=O)C[C@H]1[C@H](OC(=O)c2cc3ccccc3oc2=O)[C@@H](NC(=O)c2ccc3ccccc3c2)c2cc(OCCCO)ccc2N1C(=O)Cc1ccc(OC)cc1 -0.784
